Sampled rows, rich in hits. Any-hit rate of the full collection: about 1.2%.
MRP-1 activ = activators of MRP-1 | H69AR cells + doxorubicin, viability rescue, CellTiter-Glo | viability increase, % at 10 µM | 140,000 tested, 0.61% active;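 active means viability gain under doxorubicin at or above a set limit, the compound median plus 3 SD, cut at about 4.7% in these data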;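 further: MRP-1 overexpressing cells given doxorubicin 25 µM after compound pretreatment; 18-22 h compound pretreatment then 72 h with doxorubicin before readout; 0% = doxorubicin-only wells and 100% = vehicle-treated cells without doxorubicin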
Smad3 FoxH1 inh = inhibitors of human Smad3 transcription factor binding; P84022; TR-FRET Smad3/Dy647-FoxH1 peptide binding, europium anti-His; inhibition, % at 25 µM; 88,000 tested, 0.29% active;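 active means compounds that reduce the energy-transfer binding signal between the protein and its labelled peptide by more than half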;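 further: 0% = Smad3 plus labelled peptide maximal FRET and 100% = peptide-only background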
Target sequence (P84022 whole entry, looked up): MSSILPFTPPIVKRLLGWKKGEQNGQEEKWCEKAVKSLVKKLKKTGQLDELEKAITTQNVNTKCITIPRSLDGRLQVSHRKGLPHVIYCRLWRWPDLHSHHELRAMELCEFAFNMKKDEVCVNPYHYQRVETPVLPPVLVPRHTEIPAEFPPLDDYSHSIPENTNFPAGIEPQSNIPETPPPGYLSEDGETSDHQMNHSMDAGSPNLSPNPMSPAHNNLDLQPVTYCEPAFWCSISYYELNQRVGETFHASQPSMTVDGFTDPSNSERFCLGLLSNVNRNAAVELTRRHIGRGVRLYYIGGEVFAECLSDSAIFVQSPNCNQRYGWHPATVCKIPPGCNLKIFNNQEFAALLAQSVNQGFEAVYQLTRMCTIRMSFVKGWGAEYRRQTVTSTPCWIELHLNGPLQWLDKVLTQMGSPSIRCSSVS
Mac1 fbg enh = CD11b/CD18-fibrinogen binding enhancement; P05107+P11215; K562 CD11b/CD18 adhesion to fibrinogen, ATPlite luminescence; activation, % at 10 µM; 93,000 tested, 0.07% active;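 active means 10 µM primary screen giving 50% or more activity, confirmed by 40% or more on retest at that dose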
Phagocyt inh = inhibitors of macrophage phagocytosis. J774A.1 macrophage IgG-bead phagocytosis, imaging. inhibition, % at 5 µM. 110,000 tested, 0.07% active;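 active means inhibition above the mean of the plate negative controls plus 5 SD, cut at about 13% in these data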;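 further: phagocytic index as fraction of beads internalized from green versus red external bead signal; plate controls were DMSO negative control for no effect and cytochalasin-D positive control for full effect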
MRP resist rev = reverses drug resistance mediated by MRP; H69AR cells + 2 uM doxorubicin, CellTiter-Glo, 72 h; differential viability (reversal), % at 10 µM; 85,000 tested, 0.04% active; AID 602;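 active means viability drop by adding the cancer drug above about 55%, with treated viability meeting a 40% cutoff, limit read from the data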;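 further: viability without doxorubicin minus viability with 2 µM doxorubicin for each compound; larger differential means the compound sensitizes cells more to doxorubicin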
CD11b adhes inh = CD11b/CD18-fibrinogen binding inhibition. P05107+P11215. inhibition, % at 10 µM. 93,000 tested, 0.54% active. AID 1497. K562 CD11b/CD18 adhesion to fibrinogen, ATPlite luminescence; Mn2+ added to activate the integrin;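 active means primary inhibition of 50% or more at 10 µM, then 40% or more on retest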
An asterisk follows results filed as active; nt = no result given; + = active, no number; ! = a repeat was not active; [ ] = remark or other dose.

SMILES	MRP-1 activ	Smad3 FoxH1 inh	Mac1 fbg enh	Phagocyt inh	MRP resist rev	CD11b adhes inh
Cc1cc(C)cc(OCC(=O)NCc2nc(-c3ccccc3)no2)c1	-3	-5	-6	23*	-26	-11
NC(=S)SCCC(=O)O	nt	11	nt	nt	nt	nt
O=C1c2oc3ccc(Br)cc3c(=O)c2C(c2cccnc2)N1Cc1ccco1 (stereo unspecified)	nt	4	-2	1	-5	19
Cn1c(=O)c2[nH]c(CCCCC(=O)O)nc2n(C)c1=O	nt	2	nt	nt	nt	nt
Cc1ccc(-c2nc3n(n2)Cc2ccccc2-3)cc1	-4	-7	nt	nt	-6	nt
[O-]/N=C1/C(=[OH+])Nc2ccccc21.[O-]Nc1c([O+]=[Cu])[nH]c2ccccc12	nt	10	nt	nt	nt	nt
O=S(=O)(O)n1ccnc1 (tested in a mixture with another compound)	nt	2	nt	nt	nt	nt
CNc1sc(C(=O)c2ccc(F)cc2)c(N)c1-c1nc2ccccc2s1	3	5	0	0	2	-2
CC(=O)OCC(=O)[C@@]1(O)[C@H](C)C[C@H]2[C@@H]3CCC4=CC(=O)C=C[C@]4(C)[C@@]3(F)[C@@H](O)C[C@@]21C	10*	10	nt	nt	-12	nt
O=C(O)c1ccccc1-c1ccccc1C(=O)Nc1ccc2c(c1)Cc1ccccc1-2	nt	23	nt	nt	nt	nt
O=C1NC(=S)SC1=C1CCCCCC1	0	6	-3	nt	10	59*
C#CCOC(=O)[C@H](N)CC(N)=O	nt	-3	nt	nt	nt	nt
CCCCNC(=O)c1nc2ncc(Br)cn2n1	0	-26	-2	193*	-11	3
O=C(Nc1ncc(Cc2ccc(C(F)(F)F)cc2)s1)c1ccc(-c2cccc([N+](=O)[O-])c2)o1	5.0*	nt	10	-9	nt	13
CCOC(=O)c1c(NC(=O)C2C3C=CC(C3)C2C(=O)O)sc2c1CCC(C)C2 (stereo unspecified)	-3	nt	nt	-4	nt	nt
COc1ccc(C(CC(=O)O)NS(=O)(=O)c2ccc(C)cc2)cc1 (stereo unspecified)	-1	2	0	-1	0	51*
N#Cc1cc2c(nc1SCc1ccccc1)CCCC2	2	nt	nt	-3	nt	nt
CC1=NN(C(N)=S)C(=O)C1N=Nc1ccccc1C (stereo unspecified)	-2	-4	nt	nt	91*	nt
CCOC(=O)C(Cc1c[nH]c2ccccc12)NC(=O)c1ccco1 (stereo unspecified)	-1	8	-2	90*[artifact]	13	4
CSc1nc2sc3c(c2c(=O)[nH]1)CCC(C)C3 (stereo unspecified)	-1	-8	1	0	11	2
O=C(O)/C(Cc1ccc([N+](=O)[O-])cc1)=N\O	nt	1	nt	nt	nt	nt
c1ccc2sc(SCSc3nc4ccccc4s3)nc2c1	nt	4	nt	nt	nt	nt
CCn1c(=O)c(C(=O)Nc2nc3ccccc3[nH]2)c(O)c2ccccc21	-3	nt	-8	-2	nt	96*
CCOc1cc(/C=N/NC(N)=O)ccc1OC(=O)c1ccc(C)cc1	1	nt	-1	nt	nt	1
O=C(CCc1ccc(S(=O)(=O)NC2CCCCC2)cc1)N(Cc1ccccc1)Cc1ccccc1	-4	nt	nt	nt	nt	nt
SMILES	MRP-1 activ	Smad3 FoxH1 inh	Mac1 fbg enh	Phagocyt inh	MRP resist rev	CD11b adhes inh
O=C(O)CCCNc1cc(N2CCC3(CC2)OCCO3)c2noc3c2c1C(=O)c1ccccc1-3	-4	98*[fluorescence artefact?]	nt	nt	-12	nt
O=C(CN1CCN(Cc2ccc(Cl)cc2)C1=O)NCCCN1CCOCC1	1	-11	6	-1	8	-12
Nc1ncnc2c1nc(-c1ccccc1)n2[C@H]1O[C@@H](CO)[C@H](O)[C@H]1O	nt	14	nt	nt	nt	nt
CCN(CC)CCCNC(CC(=O)O)C(=O)O (stereo unspecified)	nt	-6	nt	nt	3	nt
Cc1ccc(NC(=O)C(=O)c2c(-c3ccccc3)cc3ccccn23)cc1S(=O)(=O)N1CCOCC1	4.8*	19	-1	nt	13	4
O=C1c2cccc(O)c2C(=O)c2c(O[C@@H]3O[C@H](CO)[C@@H](O)[C@H](O)[C@H]3O)cccc21	nt	70*	nt	nt	nt	nt
CCN1C(=O)C(O)(CC(=O)c2ccc3c(c2)OCCO3)c2ccccc21 (stereo unspecified)	-1	1	-3	1	-1	7
COC(=O)c1c(NS(=O)(=O)c2ccc3ccccc3c2)sc2c1CCCC2	-1	7	0	0	nt	52*
Nc1ncnc2nc(N3CCN(CCO)CC3)[nH]c12	nt	-2	nt	nt	nt	nt
C[C@H](CCC(=O)NN)[C@@H]1CC[C@@H]2[C@H]3CC[C@H]4C[C@@H](O)CC[C@]4(C)[C@@H]3CC[C@]21C	nt	7	nt	nt	nt	nt
O=C(Nc1nnc(COc2ccc(Cl)cc2)s1)C1CCCO1 (stereo unspecified)	8.9*	-10	0	0	-1	-2
NCCc1nc(-c2nc(C(=O)O)cs2)cs1	nt	-6	nt	nt	nt	nt
O=C(CSc1nnnn1C1CCCC1)NCc1ccccc1	-2	-4	nt	nt	-13	nt
Cc1ccc(N/N=C(\C#N)C(N)=S)c(C)c1	8.2*	nt	nt	-1	nt	nt
COC(=O)c1cnn(-c2cc(Oc3ccccc3)ncn2)c1N	5.7*	nt	-3	-1	nt	3
COc1ccc(C(=O)NCCn2ccc3ccccc32)cc1	2	-4	0	-5	-6	-6
S=C(NCc1ccccn1)Nc1ccccc1Cl	8.2*	nt	nt	-7	nt	nt
Cc1ccc(NC(=O)CCC(=O)N/N=C/c2cccs2)cc1C	7.2*	nt	nt	-2	nt	nt
COc1ccc(NC(=O)CCCC2CCCCC2)cc1S(=O)(=O)N1CCCCC1	5.7*	nt	nt	nt	nt	nt
CCCOc1ccc(C(=O)NC(=S)Nc2nc(C)c(C(=O)N(C)C)s2)cc1	0	nt	-1	0	nt	1
Cn1c(N)nc2c(nc(OCc3ccccc3)n2[C@H]2O[C@H](CO)[C@@H](O)[C@@H]2O)c1=O	nt	74*	nt	nt	nt	nt
COc1cc(C(=O)Nc2ccc(OCC(=O)O)cc2)cc(OC)c1OC	0	5	1	nt	8	16
O=C(Cn1c(=O)c2c(ncn2Cc2ccccc2)n(Cc2ccccc2)c1=O)N1CCc2ccccc21	5.3*	4	9	-2	16	-4
Cc1ccc(-c2nc(-c3ccccc3)no2)c(Cl)c1	-3	-4	-10	0	13	104*
CC(CCN)(CCN)[N+](=O)[O-]	nt	-13	nt	nt	nt	nt
CCCCCOc1ccc(Br)cc1/C(C)=N/NC1=NCCN1	-7	1	nt	nt	1	nt
Cc1ccc(C(=O)N/N=C(/CC(=O)c2cccs2)C(F)(F)F)cc1	1	nt	-9	-9	nt	98*
Cc1ccccc1NC(=O)Cn1c(NCC(C)O)nc2ccccc21 (stereo unspecified)	0	nt	-2	-8	nt	1
NS(=O)(=O)c1ccc(NCc2cnc3ccccc3c2)cc1	nt	102*	nt	nt	nt	nt

High-throughput results from PubChem BioAssay.
